The values that follow come from PubChem BioAssay.

Unmarked numbers belong to inactive results. The source made the active and inactive calls. Rule as the data show it: active = inhibition above about 37%; inactive = the rest.

This experiment has as its system Hepatitis C virus NS3 helicase. As to the kind of experiment: HCV NS3 helicase inhibitors, primary screen, biochemical, fluorescence polarization, LOPAC1280 library (AID 687035). Particulars: Purified HCV NS3 helicase, Cy5-dT15 ssDNA binding fluorescence polarization; active compounds read high; concentration not given here.
Turning to `CCCC(C(=O)OCCN(CC)CC)(c1ccccc1)c1ccccc1`, the inhibition was -6%.

`O=C(Nc1ccc([N+](=O)[O-])cc1Cl)c1cc(Cl)ccc1O`: the inhibition is -2%.

Regarding `C=CC(N)CCC(=O)O` (stereo not drawn), the inhibition is 0%.

On to `CNC1(C)C2CCC(C2)C1(C)C` (stereo not drawn), for which the inhibition is 0%.

In the case of `NCCS`, the inhibition was -2%.

As to `Nc1c2c(nc3ccccc13)CCCC2O` (stereo not drawn), the inhibition is -4%.

With `CSc1ccc2c(c1)C(N1CCN(C)CC1)Cc1ccccc1S2` (stereo not drawn), the inhibition is -5%.

For `Cc1ccc(C(=O)Nc2ccc(S(=O)(=O)O)c3cc(S(=O)(=O)O)cc(S(=O)(=O)O)c23)cc1NC(=O)c1cccc(NC(=O)Nc2cccc(C(=O)Nc3cc(C(=O)Nc4ccc(S(=O)(=O)O)c5cc(S(=O)(=O)O)cc(S(=O)(=O)O)c45)ccc3C)c2)c1`, the inhibition was 96% (active).

For `C[N+]1(CCCCC[N+]2(C)CCCC2)CCCC1`, the inhibition was 4%.

With `CCCCCN(CCCCC)C(=O)C(CCC(=O)O)NC(=O)c1ccc(Cl)c(Cl)c1` (stereo not drawn), the inhibition is -5%.

With `NC(=O)NO`, the inhibition was -3%.

Regarding `CCOC(=O)C(C)(C)Oc1ccc(Cl)cc1`, the inhibition is -5%.

`CC(=O)OC(C)C[N+](C)(C)C` (stereo not drawn): the inhibition was -2%.

`NNc1nncc2ccccc12`: the inhibition is -3%.

For `COC(=O)[C@@H]1[C@H]2C[C@H]3c4[nH]c5ccccc5c4CCN3C[C@@H]2CC[C@@H]1O`, the inhibition is 0%.

Take `CC(=O)Oc1ccccc1C(=O)O`: the inhibition is -3%.

On to `Cn1cnc2c1c(=O)[nH]c(=O)n2C`, for which the inhibition is -5%.

For `C[n+]1cc2c3c(ccc2c2ccc4cc5c(cc4c21)OCO5)OCO3`, the inhibition was -2%.
